Screens as filed in PubChem BioAssay.
PPARg SRC2 recr: PPARgamma-driven SRC-2 recruitment agonism | activation, % at 8 µM | PPARgamma LBD-SRC-2 recruitment, biochemical | AID 1032 | actives 0.34% (n = 200,000) | P37231;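 also: 0% = vehicle and 100% = reference agonist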
SRC3 TRFRET art: flags TR-FRET format artefacts in PPARgamma SRC-3 recruitment agonist screen; TR-FRET artefact counter-screen, PPARgamma/SRC-3 format; hits give high values; TR-FRET ratio at 8 µM; actives 0.39% (n = 99,000); AID 1048; in the data active = TR-FRET ratio above about 2000
SRC1 TRFRET art: counter-screen for PPARgamma SRC-1 recruitment agonists: TR-FRET artefact; TR-FRET ratio at 8 µM; TR-FRET detection artefact counter-screen, emission ratio; hits give high values; actives 0.34% (n = 99,000); AID 1051; in the data active = TR-FRET ratio above about 2300
PPARg SRC-3 ag: PPARgamma-driven SRC-3 recruitment agonism; P37231; biochemical PPARgamma/SRC-3 coactivator recruitment assay; activation, % at 8 µM; actives 0.26% (n = 200,000); in the data active = activation above about 23%;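 also: 0% = DMSO and 100% = reference agonist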
SRC2 TRFRET art: counter-screen for PPARgamma SRC-2 recruitment agonists: TR-FRET artefact; AID 1049; TR-FRET ratio at 8 µM; actives 0.4% (n = 200,000); hits give high values; in the data active = TR-FRET ratio above about 2000
PPARg SRC1 recr: PPARgamma-driven SRC-1 recruitment agonism | AID 631 | activation, % at 8 µM | PPARgamma-SRC-1 coactivator recruitment biochemical assay | actives 0.41% (n = 200,000) | P37231; in the data active = activation above about 19%;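 also: 0% = DMSO and 100% = reference agonist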
PPARg SRC2 ag: human PPARgamma SRC-2 recruitment agonism, confirmation. shares compounds with PPARg SRC-3 ag. biochemical SRC-2 recruitment by PPARgamma. activation, % at 8 µM. actives 52% (n = 790). AID 1297;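 also: 0% = vehicle alone and 100% = reference agonist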
PPARg SRC1 conf: human PPARgamma SRC-1 recruitment agonism, confirmation; shares compounds with PPARg SRC-3 ag; activation, % at 8 µM; PPARgamma–SRC-1 coactivator recruitment biochemical assay; AID 1300; actives 43% (n = 790); in the data active = activation above about 20%;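 also: 0% = vehicle wells and 100% = reference agonist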
PPARg SRC3 conf: confirmation of agonists of SRC-3 recruitment by human PPARgamma | activation, % at 8 µM | actives 29% (n = 790) | biochemical PPARgamma-SRC-3 coactivator recruitment, agonist mode | AID 1301 | shares compounds with PPARg SRC-3 ag; in the data active = activation above about 24%;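 also: 0% = vehicle wells and 100% = reference agonist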
Starred values were filed as active, the others as inactive; . = not tested or not shown. A selection: hits, their analogues and other compounds. The true share with any hit is near 0.84%. Rule as the data show it, unless noted: active = activation above about 22%; inactive = the rest.

SMILES	PPARg SRC2 recr	SRC3 TRFRET art	SRC1 TRFRET art	PPARg SRC-3 ag	SRC2 TRFRET art	PPARg SRC1 recr	PPARg SRC2 ag	PPARg SRC1 conf	PPARg SRC3 conf
Cc1ncc(CN2CCCC(CCC(=O)NCc3ccccc3F)C2)s1 (stereo not drawn)	-1	1647	1631	-3	1561	-2	.	.	.
CCC(NC(=O)c1ccccc1NC(=O)c1ccco1)C(=O)NC1CCCCC1 (stereo not drawn)	25*	.	.	12	2076*	11	10	8	4
COc1ccccc1-c1n[nH]c(=S)n1N	2	1623	1712	4	1698	11	.	.	.
CCn1c(=O)cc(SCC(=O)Nc2ccc(OC)c(OC)c2)c2ccccc21	42*	.	.	34*	2203*	20*	48*	33*	32*
Cc1ccnc(SCC(=O)Nc2sc3c(c2C#N)CCC(C(C)(C)C)C3)n1 (stereo not drawn)	9	.	.	5	1547	2	.	.	.
COc1ccc2c(C)cc(=S)[nH]c2c1	22*	2185*	2499*	15	1987*	32*	6	6	4
COCCn1c(SCc2nc(N)nc(Nc3ccccc3C)n2)nc2ccccc2c1=O	4	.	.	8	1697	6	.	.	.
CCC(OC(=O)c1cc2sccc2n1C)C(=O)NCc1ccco1 (stereo not drawn)	10	.	.	14	1504	31*	16	25*	26*
O=C1OCCC1Sc1nc2ccccc2c(=O)n1Cc1ccccc1 (stereo not drawn)	10	1474	1774	1	1701	-2	.	.	.
CCOC(=O)c1nnc2cc(-c3ccc(Br)cc3)nn2c1C	1	.	.	7	1407	1	.	.	.
S=c1[nH]nc(-c2ccco2)n1-c1ccc(Cl)cc1	23*	2067*	2279	18	1660	16	18	9	11
Cc1[nH]c2ccccc2c1/C=C/c1cc[n+](C)cc1	10	.	.	17	1692	25*	17	13	12
Cc1cccc(C)c1NC(=O)CSc1nnc(Cn2nnc(-c3ccccc3)n2)n1-c1ccccc1	-2	.	.	2	1416	2	.	.	.
Clc1ccc(Cl)c2sc(N3CCCC3)nc12	-6	.	.	-3	1469	2	.	.	.
COc1ccccc1Cn1c(=O)c2ccccc2n2c(Sc3ncnc4sccc34)nnc12	8	.	.	29*	3587*	26*	9	9	6
O=C(O)c1cc(-c2ccc(Cl)s2)nc2ccccc12	39*	2388*	3037*	22	2455*	37*	50*	35*	33*
CSc1nc2ccccc2cc1/C=C(\C#N)c1ccccc1	8	.	.	7	1490	0	.	.	.
Cn1c(C(=O)N2CCN(Cc3ccc4c(c3)OCO4)CC2)cc2c(=O)n(C)c3ccccc3c21	7	.	.	-1	1748	6	.	.	.
O=C(Nc1ccc2c(c1)CCC2)c1cccc(S(=O)(=O)N2CCN(c3ccccc3)CC2)c1	18	.	.	10	1930	13	.	.	.
COc1ccc2[nH]c(=S)[nH]c2c1	13	.	.	10	1534	5	.	.	.
COc1cc(/C=N/N2CCN(C3c4ccccc4-c4ccccc43)CC2)cc(OC)c1OC	0	1542	1858	4	1692	-2	.	.	.
CCOC(=O)c1c(N2C(=O)C3CC(C)=C(C)CC3C2=O)sc(C)c1C (stereo not drawn)	-5	.	.	-3	1386	2	.	.	.
Cc1nc(N2CCCCC2)c2c(C)c(C(=O)Nc3cccc(C(F)(F)F)c3)sc2n1	14	2057*	2255	12	1762	7	.	.	.
CCn1c(=O)cc(SCC(=O)NCCCN2CCN(c3ccccc3F)CC2)c2ccccc21	79*	.	.	96*	3692*	65*	42*	27*	29*
C/C(=N\O)c1ccc(N2C(=O)C3CC=C(Cl)CC3C2=O)cc1 (stereo not drawn)	11	.	.	-2	1576	-2	.	.	.
SMILES	PPARg SRC2 recr	SRC3 TRFRET art	SRC1 TRFRET art	PPARg SRC-3 ag	SRC2 TRFRET art	PPARg SRC1 recr	PPARg SRC2 ag	PPARg SRC1 conf	PPARg SRC3 conf
COC(=O)c1ccc2nc(NC(=O)C(C)(C)C)sc2c1	2	1523	1915	5	1681	1	.	.	.
CN1/C(=C\C(=O)Nc2ccc(Cl)cc2)C(C)(C)c2ccccc21	4	1551	1653	-5	1427	0	.	.	.
COc1cc2cc3c(N)c(C(=O)NCc4ccco4)sc3nc2cc1OC	14	.	.	23	1949	21*	2	2	3
N=C(N)SCc1cn(-c2ccccc2)nc1-c1ccc(Br)cc1	-2	1642	1915	2	1395	-3	.	.	.
Brc1ccc(-c2nc3ccccc3s2)s1	63*	.	.	93*	3008*	71*	89*	66*	59*
O=C(COC(=O)/C=C/c1cccc(Cl)c1)Nc1ccccc1-c1ccccc1	19	1634	1840	3	1796	5	.	.	.
CCCN1CCC(NC(=O)CCc2nnc(-c3ccccc3)o2)CC1	-1	1708	1726	3	1640	6	.	.	.
CN(C)c1ccc(N=Cc2ccco2)cc1	85*	.	.	74*	2974*	67*	5	3	3
CCOc1cc(C2C(C#N)=C(N)SC(N)=C2C#N)ccc1OCCN1CCOCC1	36*	.	.	46*	2438*	30*	-2	0	1
Fc1ccc(Br)cc1C1C=C(c2ccc(Br)s2)Nc2ncnn21 (stereo not drawn)	51*	3060*	3232*	32*	2711*	46*	54*	35*	39*
CCOc1ccc(NC(=O)Cc2c(O)c3ccccc3[nH]c2=O)cc1	8	.	.	4	1664	9	.	.	.
O=C(O[C@@H]1OC2COC(=O)c3cc(O)c(O)c(O)c3-c3c(cc(O)c(O)c3O)C(=O)O[C@@H]([C@H]1O)[C@@H]2O)c1cc(O)c(O)c(O)c1	24*	1701	1985	10	1547	20	8	7	2
Cc1ccccc1N1C(=O)CC(Sc2nnc(-c3ccccc3)o2)C1=O (stereo not drawn)	43*	.	.	57*	1855	42*	48*	36*	31*
O=C(Nc1ccccc1)c1sc(N2CCOCC2)nc1-c1ccccc1	13	1655	2033	7	1762	6	.	.	.
CCn1c(=O)cc(SCC(=O)Nc2ccc(C)cn2)c2ccccc21	32*	3211*	2927*	25*	2341*	38*	28*	17	19
N#Cc1c(N)nc2c3c(sc(=N)c2c1N)NC(=O)CC3c1ccccc1 (stereo not drawn)	20	.	.	26*	2053*	27*	5	5	8
c1ccc(-c2ccn3nnnc3n2)cc1	-5	.	.	-9	1452	3	.	.	.
CCn1c(=O)cc(SCC(=O)NCc2ccc(C)cc2)c2ccccc21	70*	.	.	76*	3248*	50*	51*	34*	32*
Cc1c(Cl)c(-c2n[nH]c(=S)n2-c2ccccc2)nn1C	24*	2138*	2260	17	2128*	20	25*	18	18
